Data from ChEMBL document CHEMBL3988442, “University of Dundee, Small-Polar-MMV Screening Library” (2021).
In all, about 66,000 compounds went through this assay and about 960 (1.5%) showed an effect of 50% or more. What follows is part of a selection rich in strong results, with near analogues and random picks from the rest.

System: Trypanosoma brucei
Assay: Trypanosoma brucei 72 hour study
Assay type: functional, organism-based
Design: scale not given: in the data most compounds retested in dose-response had high values

| SMILES | Percent Effect (30 µM, 30.03 µM) | Percent Effect (30.3 µM, […]) |
| --- | --- | --- |
| Cc1cccc(C2CCCN2Cc2nc(N)nc(N(C)C)n2)c1C (stereo unspecified) | 100.5% |  |
| CC(C)Nc1oc(-c2ccc(S(=O)(=O)N(C)C)o2)nc1C#N | -8.182% |  |
| CCN1CCN2CCCN(S(=O)(=O)c3cccc(F)c3)C2C1=O (stereo unspecified) |  | 65.65% |
| COCCNC(=O)c1nc(-c2ccc3cc[nH]c3c2)no1 | -23.6% |  |
| Cc1cc(C(F)(F)F)nn1CC(C)C(=O)Nc1ccccn1 (stereo unspecified) |  | 13.6% |
| O=C(O)C(F)(F)F.O=C(c1ncccn1)N1C[C@H]2CCC[C@@]2(COCc2ccncc2)C1 | 14.62% |  |
| Cn1cccc1C(=O)N1C[C@H]2CN(Cc3cccc(F)c3)C[C@H]2C1.O=C(O)C(F)(F)F |  | -14.05% |
| COc1cccc(CNC2CCc3ccc(C)cc32)n1 (stereo unspecified) | 102.5% |  |
| O=C(C1CCOCC1)N1CCO[C@H]2[C@H](OCc3ccncc3)CC[C@@H]21.O=C(O)C(F)(F)F | -17.19% |  |
| CCn1cc(S(=O)(=O)N2CCC(C)Sc3ccccc32)cn1 (stereo unspecified) | -33.91% |  |
| COc1cc(-c2nc3c([nH]2)CCCNC3=O)cc(OC)c1OC | -56.65% |  |
| CSCC[C@@H](CO)Nc1ccc(-c2nc(-c3ccccc3C)no2)cn1 |  | 99.8% |
| CCc1nc(-c2cncnc2C2CCCNC2)no1.Cl (stereo unspecified) |  | 10% |
| O=C(O)C1CCCN1c1nc(-c2ccc(Cl)cc2)cc(C(F)(F)F)n1 (stereo unspecified) | -38.97% |  |
| O[C@]12CC[C@H](CC1)N(Cc1ccc(F)cc1)C2CN1CCOCC1 (stereo partly specified) |  | -19.63% |
| CN1CCN([C@@H]2CCN(CC3=Cc4cc(Cl)ccc4OC3)C[C@H]2O)CC1 |  | 22.23% |
| O=C(Nc1ccccc1)c1ccc2c(c1)C1(CCCCC1)CN2.O=C(O)C(F)(F)F |  | 97.07% |
| O=C(NCCn1cccc1)C1CCCOC1 (stereo unspecified) | 2.367% |  |
| O=C(CCSc1ccc(F)cc1)N1CCN(c2cnccn2)CC1 | -62.17% |  |
| COc1cccc(-c2noc(C3CCN(Cc4cn(C)nc4C)C3)n2)c1 (stereo unspecified) | 63.09% |  |
| Cc1nc(C2(O)CCCNCC2)sc1CCOc1ccc(Cl)cc1.Cl (stereo unspecified) |  | 101.5% |
| CC(C)c1nn(C)cc1CNCc1cccnc1N(C)C.Cl | -46.74% |  |
| CN(C)c1ncc(-c2ccc(F)cc2)c(C2CNCCO2)n1.Cl (stereo unspecified) |  | 29.73% |

| SMILES | Percent Effect (30 µM, 30.03 µM) | Percent Effect (30.3 µM, […]) |
| --- | --- | --- |
| Cc1ccccc1N1CCN(c2nc(N(C)C)nc3c2CCNC3)CC1 | -31.91% |  |
| COCCN1CCC(CNC(=O)c2cc(C)cc(C)c2)C1 (stereo unspecified) | 28.41% |  |
| Cc1cc(C)n(CC2CN(Cc3nc4ccccc4s3)CCO2)n1 (stereo unspecified) |  | 18.1% |
| CN(Cc1cccnc1)[C@@H]1CN(C(=O)NC2CC2)[C@@H]2CCCO[C@H]12.O=C(O)C(F)(F)F.O=C(O)C(F)(F)F |  | -11.25% |
| NCC1CN(C(=O)Cn2ncc(N3CCCCC3)cc2=O)CCO1 (stereo unspecified) |  | 7.872% |
| O=C(O)C(F)(F)F.O=C(c1cscn1)N1CCc2c(COCC3CC3)cncc2C1 |  | -26.29% |
| Cc1csc2c(N3CCNC(C(=O)NCc4cccnc4)C3)ncnc12 (stereo unspecified) | -5.987% |  |
| CC1c2ncc(Cn3cccn3)n2CCN1Cc1ccc(F)cc1.O=C(O)C(F)(F)F (stereo unspecified) |  | 6.386% |
| O=C(O)c1cc(/C=C/c2ccc3ccccc3c2)ncn1 | 17.56% |  |
| O=C(CCN1CCc2ccccc21)N1C[C@@H](O)[C@H](N2CCCC2)C1 |  | -36.76% |
| CCCS(=O)(=O)N1CCO[C@H]2[C@@H](Oc3cccnc3)CC[C@@H]21.O=C(O)C(F)(F)F |  | -3.605% |
| Cc1ccccc1SC1CCN(C(=O)C2CNC(=O)N2)CC1 (stereo unspecified) |  | -1.493% |
| O=C(O)C(F)(F)F.c1cnc(NC2COC3(CCN(Cc4nccs4)CC3)C2)cn1 (stereo unspecified) |  | -510.2% |
| Cc1sc2c(C3CCNCC3)nc(Nc3cccc(F)c3)n2c1C.Cl |  | 99.26% |
| COc1ccnc(NC(=O)c2cscc2C)c1 | 88.82% |  |
| CCNC(=O)NC[C@H]1COCc2nc3cc(C)ccc3n21 |  | 32.27% |
| O=C(NCCN1CCCC1)c1cc2c(s1)CCN2C(=O)c1ccccc1 |  | -8.761% |
| Cc1ccc2c(c1)nc1n2[C@@H](CNC(=O)c2cncnc2)COC1 |  | -3.868% |
| Cc1ccc(N2Cc3nc(=O)n(C(C)C)n3C2=O)cc1 | -28.54% |  |
| CC(=O)NC1CCN(c2ccnc(C3CCNCC3)c2)CC1.O=C(O)C(F)(F)F |  | -10.98% |
| CNCc1ccc([C@@H]2CN(C(C)=O)C[C@H]2C(N)=O)cc1.Cl |  | -4.211% |
| Cc1ccc(CN2CCc3onc(C(=O)N4CCCC4)c3C2)o1.O=C(O)C(F)(F)F |  | 0.525% |
| O=C(Cn1ccc2ccccc21)Nc1cc(N2CCOCC2)ncn1 |  | -10.05% |
